Only some compounds are listed: those with a hit (about 3.6% of all), similar ones and a draw of the others.
TRHR agonist – qHTS for Small Molecule Agonists and Allosteric Enhancers of Human TRH Receptor: Primary Screen for Agonists; AID 493084, 2011; activation, % at 2 µM; TRHR cells, calcium flux fluo-8, FDSS agonist mode; Thyrotropin-releasing hormone receptor (Homo sapiens), P34981; hit rate 0.18% among 360,000; also: 0% is about no effect
Target sequence (P34981 whole entry, looked up): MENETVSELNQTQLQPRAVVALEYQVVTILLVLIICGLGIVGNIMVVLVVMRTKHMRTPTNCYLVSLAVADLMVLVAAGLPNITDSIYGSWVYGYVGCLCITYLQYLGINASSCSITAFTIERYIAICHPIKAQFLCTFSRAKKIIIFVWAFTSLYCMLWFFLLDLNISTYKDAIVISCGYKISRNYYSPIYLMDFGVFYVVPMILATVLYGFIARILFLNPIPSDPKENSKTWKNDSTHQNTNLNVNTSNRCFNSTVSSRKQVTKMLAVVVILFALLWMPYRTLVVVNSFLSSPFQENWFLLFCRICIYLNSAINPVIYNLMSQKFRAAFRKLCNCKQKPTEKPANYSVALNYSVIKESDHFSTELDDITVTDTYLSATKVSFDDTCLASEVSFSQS
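In this calcium-flux screen, cells bearing human TRHR are dye-loaded with fluo-8, baselined for 10 cycles, then exposed to library compounds; positive kinetic calcium responses during the agonist phase mark hits, with TRH as control.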
D1 antag – Antagonist of Human D 1 Dopamine Receptor: qHTS. hit rate 3.2% among 360,000. HEK293 TREx D1 cells, calcium flux, dopamine EC80; stronger effect = lower value. AID 504652, 2011. D(1A) dopamine receptor (Homo sapiens), P21728. activity change, negative = inhibition, % at 10 µM; in the data active = activity change below about -30%; also: % is scaled to controls: 0 for no effect and ±100 for the full control effect
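Compound effects on dopamine-evoked calcium signalling were measured in tetracycline-induced HEK293 Trex D1 cells. Dopamine at EC80 followed a 180 s compound pre-read, and fluorescence was tracked kinetically for 180 s more.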
LDHA inh – qHTS assay for inhibitors of human lactate dehydrogenase | activity change, % (values are at about 110 or 230 µM) | purified LDHA, NADH/diaphorase-resazurin fluorescence; stronger effect = lower value | hit rate 0.15% among 480,000; in the data active = activity change below about -30%;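 also: plate controls were DMSO wells for no effect and wells without enzyme for full effect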
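Resorufin fluorescence (ex540/em590), read at 0 and 20 min after diaphorase/resazurin addition, reports the NADH left after a 5 min room-temperature reaction of 2 nM human LDH5 with 0.06 mM NADH and 0.2 mM pyruvate.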
D1 potentiator – Potentiators of Human D1 Dopamine Receptor: qHTS; D(1A) dopamine receptor (Homo sapiens), P21728; HEK293 TREx D1 cells, calcium flux, dopamine EC20 potentiation; potentiation, % at 10 µM; hit rate 0.036% among 360,000; AID 504651, 2011; in the data active = potentiation above about 30%; also: 0% is about no effect
TRHR enhancer – qHTS for Small Molecule Agonists and Allosteric Enhancers of Human TRH Receptor: Primary Screen for Enhancers. Thyrotropin-releasing hormone receptor (Homo sapiens), P34981. enhancement, % at 2 µM. TRHR cells, fluo-8 calcium fluorescence, EC20 TRH enhancement. hit rate 0.66% among 360,000; in the data active = enhancement above about 30%; also: 0% is about no effect
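TRHR-expressing cells loaded with fluo-8 calcium dye were read kinetically (ex 480/em 530) during compound addition, then stimulated with an EC20 of TRH (10 nM final). Enhancement of the Gq-mediated intracellular calcium response was scored.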
D1 agonist – Allosteric Agonists of the Human D1 Dopamine Receptor: qHTS; AID 504660, 2011; D(1A) dopamine receptor (Homo sapiens), P21728; hit rate 1% among 360,000; HEK293 T-REx D1 cells, calcium flux, agonist mode; activation, % at 2 µM; also: 0% is about no effect
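Inducible HEK293 T-REx D1 cells, force-coupled to calcium signalling, were plated at 4000 cells/well with tetracycline and held overnight at 30 C. After no-wash calcium dye loading, compound-evoked calcium rise over 180 s flagged agonists.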
* hit, by the source's call; . = not tested or not shown; ! = not active in a repeat. Rule as the data show it, unless noted: active = activation above about 30%; inactive = the rest.

SMILES	TRHR agonist	D1 antag	LDHA inh	D1 potentiator	TRHR enhancer	D1 agonist
Cc1ccc(C)c(N2CCN(CCCNC(=O)c3cnn(-c4ccccc4)c3C3CCN(C(=O)OC(C)(C)C)CC3)CC2)c1	-1	-42*	4	-8	-16	14
Cc1ccc(C)n1CCN1CCN(CC(=O)Nc2cc(C(F)(F)F)ccc2Cl)CC1	0	0	.	-4	55*	0
COc1ccc(-c2cc3ccc(OS(=O)(=O)c4ccccc4)cc3oc2=O)cc1OC	.	.	8	.	.	.
CC(=O)N1CCN(CC(=O)Nc2c(C#N)c(C)c(C)n2C2CCCC2)CC1	.	.	-8	.	.	.
O=C(c1c(F)cccc1F)N(Cc1ccc2[nH]ccc2c1)C1CC1	.	.	1	.	.	.
CC[n+]1c(/C=C/C=C/N(C(C)=O)c2ccccc2)sc2cc(OC)ccc21	23	-7	-6	-7	3	56*
O=C(Nc1ccc2c(c1)C(=O)NC2=O)c1cc(Cl)ccc1Cl	-2	-31*	-11	-5	3	1
N#CCc1nnc(-c2ccccc2)s1	.	.	-3	.	.	.
CN(Cc1ccccc1)C(=O)c1cc(-c2ccc(F)cc2)n[nH]1	.	.	5	.	.	.
CC(C(=O)N1CCCC1)n1cnc2c1c(=O)n(C)c(=O)n2C (stereo unspecified)	.	.	-9	.	.	.
Cc1ccc(S(=O)(=O)N2CCCC2C(=O)NCc2ccccc2F)cc1 (stereo unspecified)	-1	-16	-1	1	1	0
COc1ccccc1OCCNc1nc(-c2cccnc2)nc2ccccc12	.	.	5	.	.	.
COc1ccc(OC)c(C2=CC(=O)C[C@H](c3ccc(F)cc3)C2)c1	.	.	-1	.	.	.
Cc1c(C#N)c(N)nc2c3c(sc12)NC(=O)CC3c1ccccc1 (stereo unspecified)	-2	16	-31*!	-4	36*	1
O=S(=O)(Nc1cccc(C(F)(F)F)c1)c1ccc(NS(=O)(=O)c2ccc3c(c2)OCCO3)cc1	0	9	-6	1	1	2
CC(=O)c1cccc(NC(=O)CCCSc2ccccc2)c1	0	-39*	-6	.	-9	15
COc1ccc(NC(=O)Cn2cc(S(=O)(=O)c3ccccc3)c(=O)c3cc4c(cc32)OCO4)cc1	1	-47*	-4	-4	2	4
CC(c1ccc(F)cc1)N(C)CCC(=O)N1CCCCC1 (stereo unspecified)	.	.	-1	.	.	.
Cc1cc(C)c(C(=O)CSc2n[nH]c(=O)n2C2CC2)cc1C	-1	-37*	0	-9	0	11
COc1cccc(N(CC(=O)Nc2cccc(C(C)=O)c2)S(C)(=O)=O)c1	0	-6	-3	-4	1	5
CCc1ccc2[nH]c(=O)c(CN(Cc3ccccc3)Cc3nnnn3Cc3ccccc3)cc2c1	.	.	4	.	.	.
CC1CCN(CCCOc2ccc(Br)cc2Cl)CC1	1	-68*	-10	-5	-9	52*
O=C(Nc1nnc(C(F)(F)F)s1)c1ccc(Br)s1	5	-43*	-2	-7	-8	37*
CCOc1cccc(-c2c(C(=O)N/N=C/c3cccs3)nnn2-c2nonc2N)c1	1	51	-4	10	22	30*
O=C(COC(=O)CSc1ccc([N+](=O)[O-])cc1)NCc1cccs1	-1	-55*	-6	-5	11	7
SMILES	TRHR agonist	D1 antag	LDHA inh	D1 potentiator	TRHR enhancer	D1 agonist
CC(C)C[C@H]1CN=C(Nc2ccccc2)N1CC1CCC(C(C)(C)C)CC1 (stereo partly specified)	0	21	2	3	21	70*
O=C(CSc1nnc(Cc2ccccc2)n1Cc1ccccc1)NCc1ccco1	0	-6	3	4	-1	2
CCOC(=O)C(=CNc1ccc(Cl)cn1)C(=O)OCC	-1	-40*	-11	0	5	1
Cc1nn(C)c(Cl)c1NC(=O)OCc1ccc(F)cc1	-1	-61*	-17	-10	8	27
c1ccc(CN2CCN(CCOCCOc3cccc4ccccc34)CC2)cc1	1	-43*	-23	-9	10	22
Cc1cccc(C(=O)Nc2nonc2-c2ccc(OC(C)C)cc2)c1	.	.	4	.	.	.
COc1ccc(CCNC(=O)c2ccc3c(c2)N(Cc2ccccc2)C(=O)CS3=O)cc1OC (stereo unspecified)	.	.	9	.	.	.
C=CCSc1nc2c(c(=O)n(C)c(=O)n2C)n1CC(=C)C	.	.	-1	.	.	.
Cc1nn(C)c2c1c(-c1ccccc1)cc(=O)n2Cc1ccc(Cl)cc1	1	-5	-3	-5	39*	18
S=c1[nH]nc(-c2ccccc2Cl)n1/N=C/C=C/c1ccco1	0	-36*	0	-4	19	1
O=C(CSc1nnc(-c2cccnc2)n1-c1ccccc1)Nc1ccc2c(c1)OCO2	-1	-61*	-5	-4	-3	0
c1ccc(Cc2nnc3sc(-c4ccncc4)nn23)cc1	0	-33*	5	3	6	2
CCN(CC)CCn1c(=N)n(CCOc2ccccc2Cl)c2ccccc21	-1	-7	1	-2	5	53*
CC(=O)OC1CCN(CCc2ccccc2)C(C)C1C (stereo unspecified)	.	.	1	.	.	.
C/C(=N/Nc1ccc(S(N)(=O)=O)cc1[N+](=O)[O-])c1ccc(C(C)(C)C)cc1	.	.	12	.	.	.
CN1CCN(C(=O)C2=C[C@@H](C3CC3)C[C@@H](OCc3ccc(CO)cc3)O2)CC1	0	12	-4	3	31*	-4
Cc1cccc(N2CCN(C(=O)C3CCN(S(=O)(=O)c4cccs4)CC3)CC2)c1C	-2	-34*	-4	-2	-13	-3
Cc1nc2sccn2c(=O)c1S(=O)(=O)NCC1CCN(Cc2ccccc2Cl)CC1	1	-66*	1	9	-1	5
O=C(CC12CC3CC(CC(C3)C1)C2)NCc1ccccc1Cl	.	.	7	.	.	.
O=c1c2ccccc2nc(/C=C/c2ccc(O)cc2)n1CCc1ccccc1	2	-41*	-5	-7	-5	3
